From PubChem
SARS PLpro yeast: blocks SARS-CoV papain-like protease in a yeast assay; S. cerevisiae expressing SARS-CoV PLpro, growth rescue; Potency, µM (series often up to 32.9 µM), inactives show top-dose activity, positive = growth rescue, hits mostly activators; hit rate 0.19% among 330,000; AID 485353; calls by dose curve; further: potency means the concentration at half of the fitted maximal effect; 0% is about no effect; nearly all actives have a fitted effect of over 55% in size
Pf growth 48h: P. falciparum growth inhibition at 48 hours (one generation); hit rate 5.9% among 310,000; Potency, µM (highest dose often 28.7 µM), without a hit: top-dose activity change, negative = inhibition, most hits filed as inhibitors; P. falciparum luciferase growth in erythrocytes, 48 h; further: potency means the concentration at half of the fitted maximal effect; on the % scale 0 is the no-effect control and ±100 the full control effect
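Here the parasites carry a stable luciferase gene and grow inside erythrocytes in Albumax-based RPMI medium with compound for one erythrocytic cycle. Activity is scored as loss of luminescent signal.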
NS1 function inh: inhibitors of influenza NS1 protein function | hit rate 0.4% among 270,000 | Potency, µM (titrated, usually from 46.1 µM), without a hit: at the top dose activity, positive = more growth | AID 2326; calls by dose curve; further: potency means the concentration at half of the fitted maximal effect; actives are rising curves; nearly all actives have a fitted effect of over 50% in size
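OD600 was taken as the measure of yeast growth restored by compound in an NS1-expressing S. cerevisiae strain. Cells had been washed out of glucose medium and diluted 1:100 into galactose -URA medium, pH 6.0.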
Cycloheximide cs: counter-screen for Shiga toxin inhibitors: cycloheximide protein synthesis inhibition; hit rate 12% among 300,000; cell reporter, cycloheximide protein synthesis inhibition counterscreen; max response, %; in the data active means max response mostly above about 13%, no sharp cut-off; inactive means mostly below about 14%; further: read at 38.3 µM for the half of the compounds with a filed dose; 0% is about no effect
Shiga toxin inh: inhibitors of Shiga toxin in Vero cells. hit rate 9.2% among 290,000. inhibition, % at 38.7 µM. AID 2315. Vero cells, Shiga toxin protein synthesis inhibition reporter; in the data active means inhibition mostly above about 28%, no sharp cut-off; inactive means mostly below about 43%; further: 0% is about no effect
Pf growth 96h: inhibits malaria parasite growth, 96 h; P. falciparum luciferase reporter growth, 96 h; Potency, µM (top dose mostly 28.7 µM), for the others: at the top dose activity change, negative = inhibition, most hits filed as inhibitors; hit rate 6.9% among 320,000; AID 504834; further: potency means the concentration at half of the fitted maximal effect; on the % scale 0 is the no-effect control and ±100 the full control effect
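Readout is luminescence from an integrated firefly luciferase in P. falciparum. Red cells, 2% hematocrit and 0.05% parasitemia final, were cultured with compound through two parasite generations (96 hours) at 37 C, 5% CO2.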
* = called active by the depositor; i = inactive; ? = inconclusive; · = not tested or not shown; [ ] = another dose, or the depositor's remark. Only some compounds are listed: those with a hit (about 21% of all), similar ones and a draw of the others. Unless noted, the call rests on the fitted dose curve; in most records, active means well fitted inhibition curve with a large enough effect; inconclusive means small, poorly fitted or top-dose-only effect, or another doubt; inactive means no such curve, though single readings can be large or run the other way.

SMILES	SARS PLpro yeast	Pf growth 48h	NS1 function inh	Cycloheximide cs	Shiga toxin inh	Pf growth 96h
O=C(NC(=S)Nc1ccc(Cl)cn1)C12CC3CC(CC(C3)C1)C2	-7%	58%	·	15*	46	?
CC(=O)NC1(c2ccccc2)CCN(Cc2nnnn2C(C)(C)C)CC1	-4%	5%	0%	-2	-10	12µM*
NS(=O)(=O)c1cc(C(=O)OCC(=O)c2ccc3c(c2)OCCO3)ccc1Cl	0%	-11%	9%	40*	59*	-41%
COc1cc(S(=O)(=O)N(Cc2ccco2)C2CCCC2)ccc1-n1cnnn1	-1%	?	-7%	-4	-7	8%
COC(=O)c1ccc(CNC(=O)c2ccc(NS(=O)(=O)c3ccc4[nH]c(=O)[nH]c4c3)cc2)cc1	?	4%	·	·	·	32%
CN1C(=O)C(N=Nc2ccccc2C(=O)O)N(C)C1=S (stereo unspecified)	0%	?	2%	8	28	?
Cc1c(C)n(CCO)c2ncnc(Nc3ccc(F)cc3)c12	2%	-15%[0.00184 µM]	3%	18	69*	35%
COc1cccc(NC(=O)C(=S)NC2CCCCC2)c1	-3%	128%	-7%	50*	106*	-17%
CC(=O)c1coc2ccc(OCCN3CCCCC3)cc12	-5%	9%	?	-2	5	-38%
CCOC(=O)NC1(Nc2ccc(Cl)cn2)Oc2ccccc2O1	1%	26%	-13%	8.1*	34	?
Cc1ccccc1NC(=O)CSc1nnc(Cc2ccccc2)c(=O)n1N	-1%	33%	·	·	·	9%
CC1CCN(c2ccc(NC(=O)Cc3ccccc3)cc2)CC1	0%	19%	-4%	14	16	?
COc1ccc(CNC(=O)Cc2cccs2)cc1OC	1%	-21%[0.00184 µM]	2%	28*	54	48%
Cc1ccc(N(CC(=O)Nc2ccc(Br)c(C)c2)S(=O)(=O)c2c(C)[nH]c(=O)[nH]c2=O)cc1	5%	5%	17%	-4	-4	?
NC1=NC[C@H](Cc2ccc(O)cc2)N1CCc1cccc(F)c1	0%	13µM*	-8%	-2	12	2.3µM*
COc1ccc(C(=O)Nc2ccc3ncccc3c2)cc1	-11%	0%	-33%	12	-11	122%
Cc1ccc(NC(=O)CN(c2ccccc2)S(=O)(=O)N(C)C)cc1	16%	2%	4%	-5	3	2%
Cc1sc2nc(C(C)C)nc(SCC(=O)N3CCN(C(=O)c4ccco4)CC3)c2c1C	15%	13µM*	-65%	-5	-3	11%
Cc1ccc2nc(/C(C#N)=C\c3ccc([N+](=O)[O-])o3)[nH]c2c1	-31%	10µM*	-138%	33	16	?
O=C(CCc1ccc(O)c(O)c1)N/N=C/c1ccc2c(c1)OCO2	1%	?	9%	33*	25	?
COC(=O)c1cccc(NC(=O)c2cccc([N+](=O)[O-])c2)c1	-2%	69%	-10%	2	·	28%
CC1CC=CC2C1C(=O)N(Cc1ccccc1)C2c1ccc(/C=C/c2ccccc2)cc1F (stereo unspecified)	·	·	·	8	20	·
COC(=O)CN(C(=S)Nc1ccc(F)cc1)C1CC(=O)N(c2ccccc2)C1=O (stereo unspecified)	23%	10µM*	1%	-2	-8	7%
CCCCCOc1ccc(NS(C)(=O)=O)cc1	-5%	?	-12%	29	37	-1%
O=C(Nc1ccccc1)N1CCc2ccccc21	-23%	i	-10%	37*	71*	5%
SMILES	SARS PLpro yeast	Pf growth 48h	NS1 function inh	Cycloheximide cs	Shiga toxin inh	Pf growth 96h
COc1ccccc1CC(=O)Nc1ccc(-c2noc(COc3ccc(Br)cc3)n2)cc1	-8%	·	5%	3	-14	-20%
CCOc1ccc(Br)cc1CN(CC)CC	0%	92%	-2%	-2	8	14%
COc1cc(C(=O)OCc2ccc(C)cc2)cc(NC(=O)c2cccs2)c1OC	9%	8.3µM*	8%	-4	-7	10µM*
Cc1csc2nc(O)c(C(=O)NC3CCCCC3C)c(=O)n12 (stereo unspecified)	7%	7.4µM*	·	·	·	?
O=C(c1ccco1)N1CCN(C(=O)c2cnn(-c3ccc(Cl)cc3)c2C2CCNCC2)CC1	1%	-10%	3%	-3	-5	?
CC(C)c1ccccc1NC(=S)N(C)C	1%	-41%	1%	-1	-3	3%
